# Most compounds without a hit are left out; they make up all but 2.4% or so of the library.
# D2 antag – antagonizes the human D2 dopamine receptor; HEK293 TREx D2 cells, calcium flux, dopamine EC80; actives 2% (n = 340,000); AID 485344; inhibition, % at 10 µM; P14416; in the data active means inhibition above about 30%; inactive means below that, where a call was filed
# Target sequence (P14416 whole entry, looked up): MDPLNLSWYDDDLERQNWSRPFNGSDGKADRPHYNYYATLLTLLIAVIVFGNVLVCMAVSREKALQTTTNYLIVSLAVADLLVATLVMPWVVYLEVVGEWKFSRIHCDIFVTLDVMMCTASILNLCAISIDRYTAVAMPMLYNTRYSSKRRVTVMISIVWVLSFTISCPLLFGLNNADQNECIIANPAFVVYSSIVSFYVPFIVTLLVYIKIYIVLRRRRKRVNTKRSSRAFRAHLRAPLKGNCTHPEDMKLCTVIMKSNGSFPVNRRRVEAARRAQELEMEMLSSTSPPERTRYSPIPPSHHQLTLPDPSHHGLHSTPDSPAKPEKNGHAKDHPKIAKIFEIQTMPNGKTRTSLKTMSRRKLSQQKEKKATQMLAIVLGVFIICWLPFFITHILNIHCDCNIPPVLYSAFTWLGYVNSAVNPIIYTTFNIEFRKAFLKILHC
#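 Inhibition of EC80 dopamine-driven calcium flux, recorded kinetically, defines activity here; cells are a tetracycline-induced HEK293 T-REx line expressing force-coupled D2.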
# D2 ag-1 – agonists of human D2 dopamine receptor | P14416 | HEK293 T-REx D2 cells, calcium flux agonist mode | activation, % at 2 µM | actives 0.53% (n = 340,000) | AID 485358;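 active means activation over 3 SD above normal in the single-dose calcium agonist read, cut at about 30% in these data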
#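 Agonism is scored from calcium flux in a force-coupled, inducible HEK293 cell line expressing D2, read kinetically for 180 s after compound addition against dopamine controls.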
# D2 ag-2 – human D2 receptor agonism in beta-arrestin assay | P14416 | DiscoveRx PathHunter D2 beta-arrestin, luminescence, 90 min; 100% = 57 uM dopamine signal | activation, % (concentration not given with the values) | actives 0.084% (n = 360,000) | AID 624465; in the data active means activation above about 40%; inconclusive means between about 15% and that limit
#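 Agonist mode: compounds alone added to overnight-plated D2 PathHunter cells for 90 min at 37 C, with 57 uM final dopamine (EC100) defining full response. Beta-arrestin recruitment detected by chemiluminescent reagent, read after 1 h at ambient temperature.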
# D2 PAM-1 – positively modulates the human D2 dopamine receptor allosterically. HEK293 T-REx D2, calcium flux, EC20 dopamine potentiation. potentiation, % at 10 µM. actives 0.34% (n = 340,000);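 active means potentiation over 3 SD above the plate norm, cut at about 30% in these data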
#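 Using a no-wash calcium dye in inducible, force-coupled HEK293 Trex cells expressing D2, we tracked fluorescence each second for 180 s after compound, then for 180 s after EC20 dopamine to detect augmented signalling.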
# D2 PAM-2 – human D2 receptor positive allosteric modulation | P14416 | DiscoveRx D2 beta-arrestin cells, luminescence, 90 min; 100% = 57 uM dopamine signal | potentiation, % (concentration not given with the values) | actives 0.23% (n = 360,000) | AID 624464; in the data active means potentiation above about 50%; inconclusive means mostly about 30% to 49%
#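 D2 cells co-treated with compound plus 50 nM dopamine (EC20) for 90 min at 37 deg C to detect potentiation. Beta-arrestin recruitment was read as enzyme-fragment luminescence after 1 h at ambient temperature. Full response was set by 57 uM dopamine.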
# A number is an active result; - = inactive; ? = inconclusive; . = not tested or not shown.
SMILES,D2 antag,D2 ag-1,D2 ag-2,D2 PAM-1,D2 PAM-2
CCOC(=O)N1CCN(C(=O)c2ccc(OCC)c(OCC)c2)CC1,33,-,-,-,-
CCn1cc(C(=O)N[C@@H](C)C(=O)OC)c(=O)c2cc3c(cc21)OCO3,44.4,-,-,-,-
COc1cccc(C(=O)c2ncc(C(F)(F)F)cc2Cl)c1,-,-,-,36.0,-
COc1ccc(NC2=C(C(C)=O)C(c3ccc(N(C)C)cc3)C(C(C)=O)C(C)(O)C2)cc1 (stereo unspecified),-,-,-,-,51
O=C(CN1CCOCC1)Nc1ncc(Cc2cccc3ccccc23)s1,42.0,-,-,-,-
Cc1nn(C)c(C)c1S(=O)(=O)N(CC(=O)NCCc1ccccc1)c1ccc(C(C)C)cc1,.,-,.,-,.
Cc1cc(OCC(=O)Nc2cnn(CCCC(=O)O)c2)ccc1[N+](=O)[O-],-,-,-,-,-
Cc1ccc(Nc2nc(N)c([N+](=O)[O-])c(N3CCOCC3)n2)cc1C,-,-,-,-,-
COc1ccc(C2(c3ccc(OC)cc3)NC(=O)N(CC(=O)NC(C)C)C2=O)cc1,-,-,-,-,-
COc1cccc(C2CNC3(CCCC(C)C3)c3[nH]c4ccccc4c32)c1OC (stereo unspecified),-,-,-,-,-
O=C(Nc1ccccc1)c1cccc(N2C(=O)C3C4C=CC(C5CC45)C3C2=O)c1 (stereo unspecified),32,-,-,-,-
OCC1(Cc2ccc(Cl)cc2)CCN(Cc2ccccc2F)CC1,-,-,-,-,-
CCOC(=O)c1sc2nc3c(cc2c1N)COC(C)(CC)C3 (stereo unspecified),-,-,-,-,-
COc1ccc(N=Cc2ccccc2O)cc1,.,.,-,.,-
CCn1cc([N+](=O)[O-])c(C(=O)Nc2ccn(Cc3ccccc3F)n2)n1,-,-,-,-,-
O=C(/C=C/c1cccc(C(F)(F)F)c1)Nc1cccc(C(F)(F)F)c1,-,-,-,-,-
O=C(CC1SC(N2CCCCC2)=NC1=O)Nc1ccc(C(=O)Nc2ccccc2)cc1 (stereo unspecified),-,-,-,-,-
CC1(C)CC(=O)c2sc(NS(=O)(=O)c3ccccc3)nc2C1,-,-,-,-,-
Cc1cc(C(=O)COC(=O)c2cc(O)c3ccccc3c2O)c(C)n1CC1CCCO1 (stereo unspecified),-,-,?,-,83
Cc1cn2c(=O)cc(COC(=O)c3cccc(NC(=O)C(C)Oc4ccccc4)c3)nc2s1 (stereo unspecified),.,-,.,-,.
CC(Sc1nc(O)c(-c2ccccc2)c(=O)[nH]1)C(=O)Nc1ccc(Cl)cc1 (stereo unspecified),-,-,-,-,-
CCn1c(COc2ccccc2)nnc1SCC(=O)c1cccc([N+](=O)[O-])c1,-,-,-,34.6,-
O=C(COC(=O)CCC1CCCC1)Nc1cccc(S(=O)(=O)N2CCOCC2)c1,.,-,-,-,-
COc1ccccc1N1CCN(C(=O)c2ccco2)CC1,.,.,-,.,-
CC(C)[C@H](NC(=O)N1CCn2c1nc1ccccc12)C(=O)N[C@H](C(=O)O)c1ccccc1,58,-,-,-,-
SMILES,D2 antag,D2 ag-1,D2 ag-2,D2 PAM-1,D2 PAM-2
Cc1ccc(S(=O)(=O)N(C)C)cc1NC(=O)COC(=O)C1CCN(S(=O)(=O)c2cccs2)CC1,35,-,-,-,-
O=C(Nc1ccccc1)/C(=C\c1ccc2c(c1)OCO2)NC(=O)c1ccco1,30,-,-,-,-
OC(COc1ccc(Cl)cc1)CN1CCN(c2ccccn2)CC1 (stereo unspecified),.,.,-,.,-
Cc1cc(C(=O)OCC(=O)NCCc2ccc(S(N)(=O)=O)cc2)c2ccccc2n1,38,-,-,-,-
CCCCOC(=O)C1=C(C)NC(=O)NC1c1ccc([N+](=O)[O-])s1 (stereo unspecified),-,-,-,-,57.8
CCCCn1c(CCC)nc([N+](=O)[O-])c1Sc1ccc(Cl)cn1,40.2,-,-,-,-
COC(=O)/C(=C/c1ccc(OC)cc1)NC(=O)c1ccco1,-,-,-,-,-
Cc1cc(NC(=O)CSCC(=O)Nc2cc(C(F)(F)F)ccc2N2CCCC2)no1,-,-,-,-,-
CC(=O)Nc1nc(C)c(Oc2ccc(C)cc2)c(=O)[nH]1,-,-,-,-,-
Cc1ccn2c(=O)cc(COc3ccc(NC(=O)C(C)(C)C)cc3)nc2c1,.,-,.,-,.
Cc1ccc(O)c(C=Nc2cc(C)ccc2O)c1,.,.,-,.,58
O=C(NCc1cccs1)C1CCCN1C(=O)Nc1ccc(Cl)cc1 (stereo unspecified),31.6,-,.,-,.
OCCN(Cc1nc(-c2ccc3c(c2)OCO3)no1)Cc1cccs1,38.8,-,-,-,-
Cc1ccc(NC(=O)CC2SC(=O)NC2=O)cc1 (stereo unspecified),-,-,-,-,-
Cc1ccc(C(=O)NNC(=O)c2cc(OCC(F)(F)F)ccc2OCC(F)(F)F)cc1,32.4,.,-,-,-
Cc1ccc(C(=O)N2CCCC(CCC(=O)N3CCN(c4ccccn4)CC3)C2)cc1C (stereo unspecified),-,-,-,-,-
C=CCn1c(COc2ccccc2)nnc1SCC(=O)O,-,-,-,32.5,-
O=C(Nc1ccccc1)c1cccc(N2CCCS2(=O)=O)c1,.,-,.,-,.
C/C=C(/C)C(=O)Nc1cccc(C2=NOC3(C2)C[C@@H](C(N)=O)N(C(=O)CC)C3)c1 (stereo partly specified),43.4,-,-,-,-
COc1ccc2c(c1)CCC/C2=N\NC(=O)c1ccoc1C,38,-,-,-,-
O=C(N/N=C/c1ccc(O)cc1)c1csc2ccccc12,32.0,-,-,-,-
COc1ccc(OC)c(NC(=O)CSc2nncc3ccccc23)c1,-,-,-,-,-
COCC1CCCN(Cc2cn(-c3ccccc3F)nc2-c2cc(C)sc2C)C1 (stereo unspecified),41.0,-,-,-,-
CCN(CC)CCCNC(=S)N1CCN(c2nc3ccccc3n2CC)CC1,47.7,-,-,-,-
COc1ccccc1OCCCn1c(=O)oc2ccccc21,34,-,-,-,-
SMILES,D2 antag,D2 ag-1,D2 ag-2,D2 PAM-1,D2 PAM-2
CCN(CC)CCOc1c(C)cccc1Cl,62.0,-,-,-,-
CSc1nc(N2CCN(Cc3ccc4c(c3)OCO4)CC2)c2ccccc2n1,38,-,-,-,-
COc1ccc(CCNC(=O)COC(=O)c2ccc(N3CCCC3=O)cc2)cc1OC,-,-,-,-,-
COc1ccc(NC(=O)Cn2c(=O)n(Cc3ccccc3)c(=O)c3sc4ccccc4c32)cc1,.,-,.,-,.
Cc1ccc(NC(=S)N(CCN(C)C)C(C)c2cccnc2)c(C)c1 (stereo unspecified),-,-,-,32.3,-
O=C(NC1CC2CCC(C1)N2Cc1ccco1)c1ccccc1 (stereo unspecified),.,.,-,-,-
CN(CCNC(=O)CCCOc1cc(=O)n(C)c2ccccc12)Cc1ccccc1,47,-,-,.,-
COc1ccc(CN2C(=O)C(CC(=O)NC3CC3)CC(C(=O)N(C)C)=C2C)cc1 (stereo unspecified),.,.,-,.,-
Cc1cc(C)c(/C=C(\C#N)C(N)=S)c(C)c1,84.0,-,-,-,-
